Rows were chosen to be rich in hits. Some 18% of all compounds tested hit in one or more screens of this group.
CtBP-E1A inh: blocks the CtBP interaction with E1A; hit rate 0.49% among 340,000; activity change, % (no concentration beside the values); AlphaScreen GST-E1A/His-CtBP binding, 1536-well; hits give low values; AID 651724; in the data active means activity change below about -65%; inconclusive means mostly about -30% to -63%
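GST-E1A and His-tagged CtBP (125 nM each as 5X stock) were preincubated with pin-transferred compound for 2 h at 37 °C in the dark, then glutathione donor and nickel acceptor beads were added for 1 h before AlphaScreen reading.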
TDP1 cell noCPT: qHTS for Inhibitors of human tyrosyl-DNA phosphodiesterase 1 (TDP1): qHTS in cells in absence of CPT; DT40 Tdp1-/- hTDP1 cells, no CPT, ATP luminescence, 48 h; Potency, µM (doses to about 46.2 µM), most hits filed as inhibitors; hit rate 15% among 420,000; AID 686978, 2013; further: nearly all actives have a fitted effect of over 55% in size
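Compound effects on proliferation are scored in DT40 Tdp1-/-;hTDP1 cells in the absence of CPT. ATP levels (CellTiter-Glo luminescence) are recorded after a ≥48 hr, 37 °C incubation.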
IL1B secr inh: blocks inflammasome-driven IL-1 beta release. THP-1 LPS/ATP IL-1B secretion, AlphaLISA, 16 h; hits give low values. activity change, % at 57.5 µM. hit rate 4.7% among 360,000; in the data active means activity change below about -50%; inconclusive means mostly about -30% to -49%
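Secreted IL-1B measured by AlphaLISA bead assay after 16 h compound exposure of THP-1 cells; compounds (final up to 57.5 uM) added 1 h before LPS (250 ng/mL) and ATP (1.25 mM) stimulation; lower signal means less secretion.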
TDP1 cell CPT: growth inhibition of DT40 Tdp1-/-;hTDP1 cells with camptothecin (screen for TDP1 inhibitors) | chicken DT40 Tdp1-/-;hTDP1 cells + 20 nM CPT, ATP luminescence, 48 h | Potency, µM (series often up to 46.2 µM), usual class: inhibitors | hit rate 12% among 420,000 | AID 686979; further: nearly all actives have a fitted effect of over 55% in size
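Chicken DT40 Tdp1-/- cells complemented with human TDP1, 400 cells/well, exposed to compounds plus 20 nM camptothecin for at least 48 h at 37 C; viability read as ATP content by CellTiter-Glo luminescence.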
TDP1 block: TDP1 (human) enzyme inhibition; Q9NUW8; recombinant TDP1, AlphaScreen DNA substrate cleavage; Potency, µM (titrated, usually from 130 µM), usual class: inhibitors; hit rate 0.28% among 350,000; further: nearly all actives have a fitted effect of over 40% in size
Target sequence (Q9NUW8 whole entry, looked up): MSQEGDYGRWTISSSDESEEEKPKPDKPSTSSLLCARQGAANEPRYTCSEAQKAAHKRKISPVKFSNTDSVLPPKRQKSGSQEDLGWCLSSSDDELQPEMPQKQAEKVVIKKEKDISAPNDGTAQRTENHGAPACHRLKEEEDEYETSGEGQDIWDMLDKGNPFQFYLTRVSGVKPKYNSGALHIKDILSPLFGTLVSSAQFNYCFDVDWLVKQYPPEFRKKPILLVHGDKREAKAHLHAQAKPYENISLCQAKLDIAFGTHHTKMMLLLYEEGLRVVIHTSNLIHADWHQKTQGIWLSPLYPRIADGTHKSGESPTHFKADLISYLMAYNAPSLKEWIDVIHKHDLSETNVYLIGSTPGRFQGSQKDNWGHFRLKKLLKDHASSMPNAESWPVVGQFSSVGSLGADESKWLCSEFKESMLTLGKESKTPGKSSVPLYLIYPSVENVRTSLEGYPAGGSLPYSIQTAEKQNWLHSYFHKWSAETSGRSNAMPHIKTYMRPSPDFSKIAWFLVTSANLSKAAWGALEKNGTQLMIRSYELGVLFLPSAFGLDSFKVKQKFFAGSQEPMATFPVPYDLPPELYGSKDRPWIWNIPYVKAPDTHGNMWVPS
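E. coli-derived human Tdp1, 1 nM final. Cpd preinc 15 min RT; substrate 15 nM final, 5 min RT; AS bead mix 10 ug/ml final, 10 min RT. Signal loss = tyrosine-FITC cleavage. No-enzyme wells = max signal.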
Six1-Eya2 blk: inhibitors of human Six1/Eya2 interaction; AlphaScreen GST-Six1/His-Eya2 binding, biochemical; hits give low values; activity change, % (test concentration not listed); hit rate 0.56% among 360,000; in the data active means activity change below about -65%; inconclusive means mostly about -30% to -63%
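AlphaScreen luminescence read after one hour at 37 °C in darkness. Pin-transferred compounds met GST-Six1 and His-Eya2 protein (5X stock 250 nM/500 nM) plus glutathione donor and Ni-chelate acceptor beads (5X, 50 ug/mL).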
Large screens that a line does not name were inactive; ! = not confirmed by another sample. Unless noted, the call rests on the fitted dose curve; in most records, active means well fitted curve in the direction sought with a large enough effect; inconclusive means small, poorly fitted or top-dose-only effect, or another doubt; inactive means no such curve, though single readings can be large; an effect the other way counts as inactive or inconclusive.

COc1ccc(-c2sc3cc(OC)c(OC)cc3c2C#CCCO)cc1	TDP1 cell noCPT inconclusive, IL1B secr inh inconclusive, TDP1 cell CPT inconclusive
CCCCC(C)(O)C/C=C/[C@H]1[C@H](O)CC(=O)[C@@H]1CCCCCCC(=O)O (stereo not given in full)	none (no result: CtBP-E1A inh, IL1B secr inh, Six1-Eya2 blk)
Cc1cc(C(=O)CSc2nncs2)c(C)n1-c1ccc2c(c1)OCO2	TDP1 cell noCPT 17.8µM, IL1B secr inh -69.2, TDP1 cell CPT 20.6µM
COc1ccc(Br)cc1CNC(=O)c1ccc(-n2c(C)cc3c2CCC(C)C3)cc1 (stereo not given)	TDP1 cell noCPT 18µM, TDP1 cell CPT 23µM (no result: CtBP-E1A inh, IL1B secr inh, Six1-Eya2 blk)
O=C(NCC1CCCN(Cc2cccc(OCCO)c2)C1)c1ccc(F)cc1 (stereo not given)	none (no result: CtBP-E1A inh)
CCC(CO)Oc1cc(NC(=O)Cc2ccccc2F)c2ncn(C(C)C)c2c1 (stereo not given)	none
O=S(=O)(NCc1ccccc1)c1ccc(Br)c2nsnc12	IL1B secr inh -72
Cc1ccc2c(c1)N(CC(=O)Nc1c(C)cccc1C)C(=O)c1cccnc1O2	none
COc1ccc(S(=O)(=O)N2CCOC2CNC(=O)C(=O)NCCCN2CCCC2=O)cc1OC (stereo not given)	none (no result: TDP1 block)
O=C(CN1CCOCC1)Nc1nc2ccc([N+](=O)[O-])cc2s1	none
CC(=O)c1cccc(NC(=O)c2sc(Cl)nc2C)c1	IL1B secr inh -54 (no result: TDP1 block)
Cn1cncc1C#Cc1c(-c2ccc(S(C)(=O)=O)cc2)sc2ccccc12	TDP1 cell noCPT 12µM, TDP1 cell CPT 13µM
Cc1ccc(Cl)cc1NS(=O)(=O)c1cc2c(cc1Cl)CCC(=O)N2	none (no result: CtBP-E1A inh, TDP1 cell noCPT, IL1B secr inh, TDP1 cell CPT, Six1-Eya2 blk)
CCN(CC(=O)Nc1c(F)cccc1F)C(=O)CSc1nc2ccccc2o1	none
Cc1ccc(CNC(=O)c2ccccc2-n2cnnn2)cc1	none
COc1ccc(-c2c(-c3cc(OC)cc(OC)c3)n(C)c3ccc(-c4ccc(SC)cc4)cc23)cc1	none
COc1ccc(Br)cc1CNc1ccc2[nH]c(=O)[nH]c2c1	IL1B secr inh -60.9
CC[N+](CC)(CC)c1ccc(/C=C/c2ccnc3ccccc23)cc1	TDP1 cell noCPT 0.316µM, TDP1 cell CPT 0.398µM (no result: CtBP-E1A inh, IL1B secr inh, TDP1 block, Six1-Eya2 blk)
CCOc1cc(/C=N/Nc2nnc(C)n2N)ccc1OC(C)=O	TDP1 cell noCPT 16µM, TDP1 cell CPT inconclusive (no result: TDP1 block)
COCCn1c(SCC(=O)Nc2ccccc2C)nc2c(oc3ccccc32)c1=O	none
CC(C)C[C@H]1CNC(=S)N1C[C@H]1CCCN1C[C@H](Cc1ccc(O)cc1)N1C[C@H](CC(C)C)N(CCc2ccccc2)C1=S	TDP1 cell noCPT 21µM, IL1B secr inh -63, TDP1 cell CPT inconclusive (no result: TDP1 block)
Cc1ccc(-c2nc3nc(C)cc(Nc4ccccc4O)n3n2)cc1	none (no result: CtBP-E1A inh, TDP1 cell noCPT, IL1B secr inh, TDP1 cell CPT, Six1-Eya2 blk)
CCOc1ccccc1CN1CCC(n2nccc2NC(=O)CCCc2ccccc2)CC1	TDP1 cell noCPT 18µM, IL1B secr inh inconclusive, TDP1 cell CPT inconclusive
Cc1ccc(NC(=O)c2ccccc2NC(=O)c2cccs2)cc1	none
Cc1ccc(F)c(S(=O)(=O)NC(=O)C2(C)CCN2C(=O)Cc2ccc(Cl)cc2Cl)c1 (stereo not given)	none (no result: TDP1 block)
O=C(CN1CCN(c2ccccn2)CC1)Nc1ccccc1Br	TDP1 cell noCPT inconclusive, TDP1 cell CPT inconclusive (no result: CtBP-E1A inh, TDP1 block)
CCC1CN(C(=O)N2CCC(C(=O)NCCc3ccc(OC)cc3OC)CC2)c2cc(C)ccc2O1 (stereo not given)	TDP1 cell noCPT 16.4µM, TDP1 cell CPT 20.6µM (no result: CtBP-E1A inh, IL1B secr inh, Six1-Eya2 blk)
COc1ccc(NC(=S)NC(NC(C)=O)C(Cl)(Cl)Cl)c([N+](=O)[O-])c1 (stereo not given)	IL1B secr inh -54.4

Screens as filed in PubChem.
